# Assay results taken from PubChem BioAssay (NCI).
# The panel holds about 83,000 compounds, 20% with a hit somewhere; the sample as a whole holds those more often.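 The endpoint reported here, percent growth, reads 100 for growth as untreated, 0 for no net growth and -100 for all cells dead.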 Active and inactive are the calls of the source. Rule for the calls: active = growth percent below 10; inactive = the rest.
# System: HT29 colon
# Assay: NCI-60 one-dose screen, 48 h (100 = growth as untreated, 0 = no growth, -100 = all killed)
# Conditions: 10 µM unless noted
row,Compound,growth
1,NS(=O)(=O)c1ccc(Nc2nc(N/N=C/c3c[nH]c4ccccc34)nc(Nc3ccccc3)n2)cc1,31.6% (inactive)
2,CCc1cccc2c3c(sc12)C(c1ccc(OC)cc1)C(C#N)=C(/N=C/c1ccc(Cl)cc1)O3 (stereo not drawn),-25.7% (active)
3,Cn1ccnc1C(=O)/C=C/c1ccc(CNC(=O)c2ccc(F)cc2)cc1,10.2% (inactive)
4,N#Cc1cccc(NC(=O)c2cc(-c3ccc(F)cc3F)ccc2O)c1,94.9% (inactive)
5,O=S(=O)(NCCCNc1nccc(-c2[nH]c(-c3ccccc3)nc2-c2ccc(Cl)c(O)c2)n1)c1cccc2ccccc12,38.6% (inactive)
6,CC1(C)[C@@H](O)CC[C@]2(C)[C@H]3CC[C@@H]4[C@H]5[C@H](C(=O)/C=C\c6ccncc6)CC[C@]5(O)CC[C@@]4(C)[C@]3(C)CC[C@@H]12,34.7% (inactive)
7,CS(=O)(=O)Nc1cc(-c2ccc3ncc(C#N)c(N[C@H](CO)c4ccccc4)c3c2)cnc1Cl,74.3% (inactive)
8,O=C(CSc1nc2ccccc2c(=O)n1-c1ccccc1)Nc1ccc(-c2nc3ccc([N+](=O)[O-])cc3[nH]2)cc1,79.3% (inactive)
9,Oc1cccc2ccc(-c3nnc(SCc4ccc(O)c5ncccc45)n3-c3ccccc3)nc12,81.3% (inactive)
10,C=CCn1c(SCC(=O)Nc2ccc(C(=O)/C=C/c3ccc(C)cc3)cc2)nnc1-c1c[nH]c2ccccc12,101% (inactive)
11,C[C@@H](Nc1c(C#N)cnc2ccc(-c3cnc(Cl)c(NS(C)(=O)=O)c3)cc12)c1ccccc1,11.6% (inactive)
12,CCN(CC)c1ccc(NC2=C(Cl)C(=O)c3nc(C)ccc3C2=O)cc1,104% (inactive)
13,C#Cc1nc(C(=O)NCCC(=O)Nc2ccc(NC(=O)c3ccc(/C=C/C(=O)c4nccn4C)cc3)cc2)cs1,2.68% (active)
14,CCN(CC)CCn1c2ccc(O)cc2c2sc3cc(OC)ccc3c(=O)c21,-13.8% (active)
15,CC1(C)CC[C@]2(C(=O)N3CCOCC3)CC[C@]3(C)C(=CC[C@@H]4[C@@]5(C)C/C(=C/c6ccccn6)C(=O)C(C)(C)[C@@H]5CC[C@]43C)[C@@H]2C1,56.3% (inactive)
16,Cc1nc(-c2ccccc2O)ccc1C(=O)N=Nc1c(O)[nH]c2ccc(Br)cc12,112% (inactive)
17,O=C(CCn1c[n+](CC(=O)c2ccc(-c3ccccc3)cc2)c2ccccc21)Nc1cccc2cccnc12,51.8% (inactive)
18,COC(=O)c1[nH]nc2c1C1(C(=O)c3cccc4cccc1c34)C(C#N)=C(N)O2 (stereo not drawn),105% (inactive)
19,N=c1c2cc(-c3ccccc3)oc2ncn1/N=C/c1ccc(Cl)cc1,98.7% (inactive)

row,Compound,growth
1,Cc1ccc(-n2c(/C=C3\C(=O)Nc4ccccc43)ccc2CO)cc1,60.7% (inactive)
2,CC(=O)N(C)C1CCc2c(sc(NC(=O)c3ccc(C(C)(C)C)cc3)c2C(N)=O)C1 (stereo not drawn),77.7% (inactive)
3,CC1(C)[C@@H](O)CC[C@]2(C)[C@H]3CC[C@@H]4[C@H]5[C@H](C(=O)/C=C\c6ccc([N+](=O)[O-])cc6)CC[C@]5(O)CC[C@@]4(C)[C@]3(C)CC[C@@H]12,46.1% (inactive)
4,Cc1ccc(NC(=O)CNc2cc(C(N)=O)cc(F)c2C)c(Cl)c1,114% (inactive)
5,COc1ccc(N2CCN(C3=C(Cl)C(=O)C(C)=C(C)C3=O)CC2)cc1,120% (inactive)
6,CN1CCN(c2ccc(/C=N/Nc3nc4ccccc4c(=O)n3-c3ccccc3)cc2)CC1,100% (inactive)
7,COc1cc(-c2nc3sccn3c2-c2ccnc(S(C)(=O)=O)n2)ccc1F,116% (inactive)
8,Cc1ccc2c(c1)Oc1nc(N)c(C#N)c(N)c1C2Sc1ccc(F)cc1 (stereo not drawn),-38.6% (active)
9,CCCn1cnc2c(c1=N)C(c1ccc(F)cc1)c1sc3c(C)cccc3c1O2 (stereo not drawn),57% (inactive)
10,COc1ccc(Cn2cc3c(c2-c2cc(OC)c(OC)c(OC)c2)CCc2c(CN4CCCC4)noc2-3)cc1,8.73% (active)
11,CC1=N[C@@H]2CN(C(=O)OC(C)(C)C)C[C@@H]2n2c1cc1ccccc1c2=O,106% (inactive)
12,COc1cc(OC)cc(C(=O)Nc2cccc(C#Cc3cccc4[nH]nc(N)c34)c2)c1,7.34% (active)
13,COc1ccccc1-n1cc(C#N)c(N)c1C(=O)c1ccc(Br)cc1,44.6% (inactive)
14,CS(=O)(=O)Nc1cc(-c2ccc3ncc(C#N)c(NCc4cccc(F)c4)c3c2)cnc1Cl,9.57% (active)
15,CC[C@H](CO)Nc1ccc2ncc(C#Cc3cncc(C(=O)Nc4ccc(CN5CCN(C)CC5)c(C(F)(F)F)c4)c3)n2n1,-35.6% (active)
16,COc1cc(-c2nc(SCCC(C)C)nc(NNC(=O)c3ccncc3)c2C#N)cc(OC)c1OC,42.9% (inactive)
17,CCCCCc1ccc(S(=O)(=O)Nc2cc(-c3csc(NC(=O)CN4CCN(CCO)CC4)n3)ccc2OC)cc1,4.51% (active)
18,CCCn1cnc2c(c1=N)C(c1ccc(OC)cc1)c1sc3c(CC)cccc3c1O2 (stereo not drawn),5.9% (active)
19,C#Cc1ccc(C(=O)NCc2ccc(/C=C/C(=O)c3nccn3C)cc2)cc1,8.87% (active)
